Reference: PMC5700166

Molecular target: T1, GST-Aq-NF-kB (Amphimedon queenslandica, UniProt A9Y5G7 2-389)
T1 sequence: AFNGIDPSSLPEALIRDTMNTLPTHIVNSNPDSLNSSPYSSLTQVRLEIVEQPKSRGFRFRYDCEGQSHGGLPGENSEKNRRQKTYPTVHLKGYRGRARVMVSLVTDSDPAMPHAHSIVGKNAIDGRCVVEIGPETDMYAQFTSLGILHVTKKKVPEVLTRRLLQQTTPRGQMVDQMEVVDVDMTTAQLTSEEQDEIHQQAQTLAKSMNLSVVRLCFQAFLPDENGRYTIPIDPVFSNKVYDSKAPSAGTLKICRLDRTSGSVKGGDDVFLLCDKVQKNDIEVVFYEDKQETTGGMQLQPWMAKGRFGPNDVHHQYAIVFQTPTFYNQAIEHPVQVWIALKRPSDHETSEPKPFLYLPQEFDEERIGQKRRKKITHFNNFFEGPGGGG
Assay: protein-binding microarray (PBM); PBM: ~300 nM protein, 6 mM HEPES pH 7.8, 80 mM KCl, 0.5 mM EDTA, 0.5 mM EGTA, 6% glycerol, 35 ng/ul poly-dIdC, 1% milk, 1 h, room temperature; Ap Aiptasia and Nv Nematostella (sea anemones) / Co Capsaspora / Aq Amphimedon (sponge) / Dm Drosophila / Hu human; RHD is the Rel homology domain; high values mean tight binding
Settings: dsDNA, one strand shown

Sequence	binding signal
CCGATTAACATCAGGAATAGCCCTGATGTTAATCGGGTCTTGATTCGCTTGACGCTGCTG	1.9 z-score
CCGATTAACATCAAAAATCCGGTTGATGTTAATCGGGTCTTGATTCGCTTGACGCTGCTG	1.32 z-score
CCGATTAACATCAGGACAGTCCATGATGTTAATCGGGTCTTGATTCGCTTGACGCTGCTG	1.46 z-score
CCGATTAACATCACGGACTCTCCTGATGTTAATCGGGTCTTGATTCGCTTGACGCTGCTG	2.26 z-score
CCGATTAACATCAGGAAAGTTCCTGATGTTAATCGGGTCTTGATTCGCTTGACGCTGCTG	1.9 z-score
CCGATTAACATCAAGGACATTCCTGATGTTAATCGGGTCTTGATTCGCTTGACGCTGCTG	1.43 z-score
CCGATTAACATCACGGAAAATTCTGATGTTAATCGGGTCTTGATTCGCTTGACGCTGCTG	1.15 z-score
CCGATTAACATCACGGATTTTCCTGATGTTAATCGGGTCTTGATTCGCTTGACGCTGCTG	3.35 z-score
CCGATTAACATCAGGAATTGCCATGATGTTAATCGGGTCTTGATTCGCTTGACGCTGCTG	1.02 z-score
CCGATTAACATCAAAGAATTTCCTGATGTTAATCGGGTCTTGATTCGCTTGACGCTGCTG	1.45 z-score
CCGATTAACATCAGAATTTCCGCTGATGTTAATCGGGTCTTGATTCGCTTGACGCTGCTG	1.06 z-score
CCGATTAACATCACGGCAATTCCTGATGTTAATCGGGTCTTGATTCGCTTGACGCTGCTG	1.38 z-score
CCGATTAACATCAAGGATTGCCCTGATGTTAATCGGGTCTTGATTCGCTTGACGCTGCTG	1.51 z-score
CCGATTAACATCAAGGAGATTCCTGATGTTAATCGGGTCTTGATTCGCTTGACGCTGCTG	1.73 z-score
CCGATTAACATCAAGGAACTTCCTGATGTTAATCGGGTCTTGATTCGCTTGACGCTGCTG	1.83 z-score
CCGATTAACATCAAATTTCCGGATGATGTTAATCGGGTCTTGATTCGCTTGACGCTGCTG	1.25 z-score
CCGATTAACATCAGGAACTTCCATGATGTTAATCGGGTCTTGATTCGCTTGACGCTGCTG	1.63 z-score
CCGATTAACATCACGGACATTCCTGATGTTAATCGGGTCTTGATTCGCTTGACGCTGCTG	1.97 z-score
CCGATTAACATCAGGATATGCCCTGATGTTAATCGGGTCTTGATTCGCTTGACGCTGCTG	1.7 z-score
CCGATTAACATCAAAATTCCGGATGATGTTAATCGGGTCTTGATTCGCTTGACGCTGCTG	1.54 z-score

Sequence	binding signal
CCGATTAACATCAAGGAAAAGCCTGATGTTAATCGGGTCTTGATTCGCTTGACGCTGCTG	1.11 z-score
CCGATTAACATCAGGAGTTGCCCTGATGTTAATCGGGTCTTGATTCGCTTGACGCTGCTG	3.13 z-score
CCGATTAACATCAGGAAATTTCATGATGTTAATCGGGTCTTGATTCGCTTGACGCTGCTG	1.4 z-score
CCGATTAACATCAGGAAGTTCCATGATGTTAATCGGGTCTTGATTCGCTTGACGCTGCTG	1.48 z-score
CCGATTAACATCAAACCCTACTGTGATGTTAATCGGGTCTTGATTCGCTTGACGCTGCTG	1.19 z-score
CCGATTAACATCAAGAATTTCCGTGATGTTAATCGGGTCTTGATTCGCTTGACGCTGCTG	1.89 z-score
CCGATTAACATCAGGAATGTCCATGATGTTAATCGGGTCTTGATTCGCTTGACGCTGCTG	1.06 z-score
CCGATTAACATCACGAAATTTCCTGATGTTAATCGGGTCTTGATTCGCTTGACGCTGCTG	1.65 z-score
CCGATTAACATCAGGACATTCCATGATGTTAATCGGGTCTTGATTCGCTTGACGCTGCTG	1.23 z-score
CCGATTAACATCACGGGTTGCCCTGATGTTAATCGGGTCTTGATTCGCTTGACGCTGCTG	1.04 z-score
CCGATTAACATCACGGAATGTCCTGATGTTAATCGGGTCTTGATTCGCTTGACGCTGCTG	1.82 z-score
CCGATTAACATCAGAATTGCCCATGATGTTAATCGGGTCTTGATTCGCTTGACGCTGCTG	1.1 z-score
CCGATTAACATCAGCAAAATTCCTGATGTTAATCGGGTCTTGATTCGCTTGACGCTGCTG	1.04 z-score
CCGATTAACATCAACGGAATTTCTGATGTTAATCGGGTCTTGATTCGCTTGACGCTGCTG	1 z-score
CCGATTAACATCACGGACTGCCCTGATGTTAATCGGGTCTTGATTCGCTTGACGCTGCTG	1.7 z-score
CCGATTAACATCAGGCAAAACCCTGATGTTAATCGGGTCTTGATTCGCTTGACGCTGCTG	3.28 z-score
CCGATTAACATCAAGGAATCTCCTGATGTTAATCGGGTCTTGATTCGCTTGACGCTGCTG	1.78 z-score
CCGATTAACATCAGGCAATGCCCTGATGTTAATCGGGTCTTGATTCGCTTGACGCTGCTG	1.31 z-score
CCGATTAACATCAAGGAAGTTCCTGATGTTAATCGGGTCTTGATTCGCTTGACGCTGCTG	2.07 z-score
